JMJD2A Tudor: qHTS Assay for Inhibitors of JMJD2A-Tudor Domain | Lysine-specific demethylase 4A (Homo sapiens), O75164 | AlphaScreen JMJD2A-Tudor / H3K4me3 peptide binding | Potency, µM (top dose mostly 114 µM), actives largely listed as inhibitors | hit rate 4.4% among 390,000 | AID 504339, 2011; further: nearly all actives have a fitted effect of over 50% in size
Target sequence (O75164 whole entry, looked up, the tested form may be a part): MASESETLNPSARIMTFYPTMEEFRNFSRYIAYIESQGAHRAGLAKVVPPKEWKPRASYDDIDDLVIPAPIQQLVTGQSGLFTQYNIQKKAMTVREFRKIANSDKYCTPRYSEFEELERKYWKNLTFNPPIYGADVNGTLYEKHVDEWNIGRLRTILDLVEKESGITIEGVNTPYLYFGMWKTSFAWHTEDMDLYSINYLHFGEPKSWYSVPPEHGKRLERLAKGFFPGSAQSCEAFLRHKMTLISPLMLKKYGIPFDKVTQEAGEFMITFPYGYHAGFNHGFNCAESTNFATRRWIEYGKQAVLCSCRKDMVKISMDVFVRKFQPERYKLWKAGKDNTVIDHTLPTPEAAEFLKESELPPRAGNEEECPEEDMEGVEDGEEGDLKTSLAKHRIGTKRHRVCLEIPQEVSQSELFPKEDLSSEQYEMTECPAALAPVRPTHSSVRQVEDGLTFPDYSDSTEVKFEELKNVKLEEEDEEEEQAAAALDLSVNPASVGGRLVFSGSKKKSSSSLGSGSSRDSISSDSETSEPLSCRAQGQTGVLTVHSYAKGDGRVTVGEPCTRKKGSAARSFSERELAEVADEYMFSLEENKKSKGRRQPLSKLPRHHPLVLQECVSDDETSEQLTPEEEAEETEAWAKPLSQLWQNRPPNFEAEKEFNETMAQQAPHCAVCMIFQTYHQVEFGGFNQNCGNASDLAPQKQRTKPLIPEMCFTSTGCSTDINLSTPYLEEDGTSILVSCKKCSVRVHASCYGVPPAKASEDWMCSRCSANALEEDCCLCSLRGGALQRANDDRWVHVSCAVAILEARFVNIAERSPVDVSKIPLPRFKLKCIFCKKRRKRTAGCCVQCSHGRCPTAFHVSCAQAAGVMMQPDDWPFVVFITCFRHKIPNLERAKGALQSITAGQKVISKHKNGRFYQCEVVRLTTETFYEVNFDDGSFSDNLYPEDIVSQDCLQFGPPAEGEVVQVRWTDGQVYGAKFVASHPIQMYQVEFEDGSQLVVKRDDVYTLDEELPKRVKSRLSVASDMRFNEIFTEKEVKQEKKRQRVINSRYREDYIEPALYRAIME
BAZ2B block: qHTS Assay for Inhibitors of BAZ2B. AlphaScreen BAZ2B-H3K14Ac peptide displacement. Bromodomain adjacent to zinc finger domain protein 2B (Homo sapiens), Q9UIF8. Potency, µM (top dose mostly 114 µM), hits mostly inhibitors. AID 504333, 2011. hit rate 4.4% among 360,000; further: nearly all actives have a fitted effect of over 60% in size
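AlphaScreen displacement of biotin-H3(5-23)K14Ac peptide (50 nM final) from BAZ2B (50 nM final) in PBS pH 7.4, 0.01% Tween-20; complex preformed 30 min RT, then compounds (top 110 uM) 30 min RT, beads 20 min dark.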
HP1b binding inh: HTS for Inhibitors of HP1-beta Chromodomain Interactions with Methylated Histone Tails. Chromobox protein homolog 1 (Homo sapiens), P83916. AlphaScreen HP1-beta / biotin-H3K9me3 peptide binding. Potency, µM (doses to about 114 µM), actives largely listed as inhibitors. hit rate 0.56% among 390,000; further: nearly all actives have a fitted effect of over 70% in size
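Compound inhibition of the preformed complex between 50 nM HP1-beta and 50 nM biotinylated H3K9me3 peptide was read by AlphaScreen. Buffer was PBS pH 7.4 with 0.01% Tween-20. Incubations ran 30 min at room temperature, with 10 ug/mL donor/acceptor beads.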
L3MBTL1 inh: qHTS Assay for the Inhibitors of L3MBTL1. AlphaScreen L3MBTL1–H3K9me1 peptide binding. Potency, µM (highest dose often 57.1 µM), actives largely listed as inhibitors. hit rate 0.66% among 230,000; further: nearly all actives have a fitted effect of over 60% in size
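AlphaScreen proximity signal between nickel-chelate acceptor and streptavidin donor beads (final 10 ug/mL) reports binding of 50 nM L3MBTL1 to 75 nM biotin-H3 K9me1 peptide; complex incubated with compounds 30 min at room temperature; cefsulodin titration as control.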
Sfp PPTase inh: qHTS Assay for Inhibitors of Bacillus subtilis Sfp phosphopantetheinyl transferase (PPTase); Potency, µM, hits mostly inhibitors; 4'-phosphopantetheinyl transferase ffp (Bacillus subtilis), Q9F4F7; Biochemical Sfp PPTase activity, qHTS; hit rate 3.5% among 310,000;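 further: the enzyme is Sfp with the accession as filed and its product quenches rhodamine fluorescence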
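Sfp 15 nM + cpd, 15 min RT; start w/ rhodamine-CoA 5 uM, BHQ-2-YbbR 12.5 uM (final); 50 mM Hepes pH 7.6, 10 mM MgCl2, 0.01% NP-40, 0.01% BSA; read 525/598 nm at 0 and 30 min.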
G9a inh: qHTS Assay for Inhibitors of Histone Lysine Methyltransferase G9a. Histone-lysine N-methyltransferase EHMT2 (Homo sapiens), Q96KQ7. G9a H3K9 monomethylation, AlphaScreen, 2 h. Potency, µM (titrated, usually from 102 µM), most hits filed as inhibitors. hit rate 8.8% among 350,000. AID 504332, 2011; further: nearly all actives have a fitted effect of over 75% in size
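Readings reflect AlphaScreen signal from monomethyl-H3K9 antibody detection. HMT at 20 nM; substrate b-H3K9 500 nM; cofactor SAM 20 uM; 2 h RT reaction; compounds tested as titrations in qHTS with 15 min preincubation.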
A number is an active result; 0 = inactive; ? = inconclusive; - = no result shown; ! = a repeat was not active; [ ] = dose if it differs, or a comment. An excerpt weighted towards active compounds, which were near 12% of everything screened. The call rests on the fitted dose curve; in most records, active means well fitted curve in the direction sought with a large enough effect; inconclusive means small, poorly fitted or top-dose-only effect, or another doubt; inactive means no such curve, though single readings can be large; an effect the other way counts as inactive or inconclusive.

SMILES	JMJD2A Tudor	BAZ2B block	HP1b binding inh	L3MBTL1 inh	Sfp PPTase inh	G9a inh
O=C(O)CCN1CCc2ccccc21	0	?	0	?	0	?
COc1ccc(NC(=O)CCc2c(C)nc3nc(CNC(=O)OC(C)(C)C)nn3c2C)cc1OC	0	0	0	-	-	0
CCSc1nnc2c(n1)OC(c1ccc(OC)c(OC)c1)N(C(C)=O)c1ccccc1-2 (stereo unspecified)	0	0	0	-	-	0
Cc1ccc(S(=O)(=O)CCC(=O)Oc2ccc(-c3nnco3)cc2)cc1	0	0	0	0	-	20µM
Cc1[nH]c(C)c(S(=O)(=O)N2CCCCC2)c1C(=O)N1CCCCC1	0	0	0	-	0	0
Cc1noc(NS(=O)(=O)c2ccc(NC(=O)CC(C)C)cc2)c1C	0	0	0	-	0	0
CCc1ccc(-c2nc(CN3CCCC(C(=O)NCc4ccc(C)cc4)C3)c(C)o2)cc1 (stereo unspecified)	0	0	0	-	-	0
COc1ccc(C2CC(c3ccccc3)=NN2C(=O)CSc2nnnn2-c2cccc(C)c2)cc1 (stereo unspecified)	0	-	0	-	-	-
Fc1ccccc1-c1ccc(-c2nc3ccc(Cl)cn3c2Nc2ccc(Cl)cc2)o1	45µM	-	?	-	-	-
CCn1c(SCC(=O)NNC(=O)c2ccc(OC)cc2)nnc1-c1cccnc1	0	0	0	0	0	-
COc1cc(C[C@@H](C)[C@@H](C)Cc2ccc(O)c(OC)c2)ccc1O	?	-	0	0	-	-
Cn1c(=O)c(-c2ccc(F)c(F)c2)nc2cncnc21	-	-	-	-	0	0[0.501 µM]
N#C/C(=N\Nc1ccc(Cl)c(Cl)c1)C(=O)C1CC1	50µM	45µM	?	-	0	-
COCCCn1c(SCC(=O)Nc2ccc(OC)cc2)nc2c(sc3ccccc32)c1=O	0	0	0	-	-	0
COc1ccc(Cl)cc1NC(=O)CCN1C(=O)C2C3C=CC(C4CC34)C2C1=O (stereo unspecified)	0	0	0	-	0	0
O=C(c1ccco1)N1CCN(Cc2cccc3ccccc23)CC1	22µM	20µM	22µM	-	?	14µM
Cc1ccc(S(=O)(=O)N/N=C\c2ccc(C)o2)cc1	?	50µM	0	?	0	?
CN1CCN(c2ccc(S(=O)(=O)N3CCCCC3)cc2NC(=O)COc2ccc(F)cc2)CC1	?	?	0	0	-	28µM
C=Cc1ccc(CSc2nc(-c3ccc(C)cc3)nc3c2Cc2c(CO)cnc(C)c2O3)cc1	0	0	0	-	-	0
N#C/C(=C\c1ccc(O)c(O)c1)C(=O)N1CCCC1	?	-	0	0	63.1µM	12.6µM
COc1ccc(CCC(=O)Nc2ccc(N3CCOCC3)c(S(=O)(=O)Nc3ccc(OC)cc3)c2)cc1	0	-	0	-	-	-
CCN(CC)CCN(C(=O)CCS(=O)(=O)c1ccccc1)c1nc2c(C)cc(C)cc2s1	0	0	0	-	0	45µM
COc1cc(OC)cc(N(C(=O)c2ccco2)C(C(=O)NC2CCCC2)c2ccc(N(C)C)cc2)c1 (stereo unspecified)	?	?	0	0	0	22µM
O=C(CSc1nnc(-c2ccncc2)n1Cc1ccccc1)Nc1nccs1	89.1µM	0	0	0	0	0[12.7 µM]
CCOC(=O)c1cnc2ccc(OCC)cc2c1N1CCN(c2cccc(Cl)c2)CC1	0	?	0	-	-	0
SMILES	JMJD2A Tudor	BAZ2B block	HP1b binding inh	L3MBTL1 inh	Sfp PPTase inh	G9a inh
Cc1cc(C)cc(C(N)=Nc2cccc(C#N)c2)c1	0	0	0	-	0	0[2.33 µM]
Fc1ccc(C2CCNCC2COc2ccc3c(c2)OCO3)cc1 (stereo unspecified)	?	?	?	-	0	50µM
Cc1cc2cc(CNC(=O)c3ccc(Br)o3)ccc2n1C	56µM	35µM	0	-	28µM	0
CCOc1cccc(OCCOCCN(C)C)c1	22.4µM	?	?	0	0	11.2µM
Cc1ccc(Nc2c(-c3ccccn3)nc3cc(C)ccn23)cc1	40µM	16µM	?	-	0	?
CN(C(=O)CC1C(=O)NCCN1Cc1ccccc1C(F)(F)F)C1CCOCC1 (stereo unspecified)	?	0	0	-	0	0[0.501 µM]
CCOC(=O)c1c(C)n(-c2ccc(C)cc2)c2ccc(OCC(O)CN3CCN(C)CC3)cc12 (stereo unspecified)	?	-	0	-	40µM	50µM
Cc1cc2nc(SCC(=O)O)nc(C)c2cc1C	0	0	0	0	0	0[12.7 µM]
COc1ccc2c(c1)c1c(c(=O)n(-c3ccccc3)c(=O)n1CC(=O)NCCC1=CCCCC1)n2C	0	0	0	-	-	0
COC(=O)c1ccccc1NC(=O)COC(=O)/C=C/c1cccs1	0	-	0	0	-	-
O=C(Cn1nnnc1-c1ccccc1F)Nc1ccc(F)c(F)c1	0	0	0	-	-	0
CC(C)(C)OC(=O)N1CCC[C@H]1C(=O)NCc1ccc(Cl)cc1Cl	44.7µM	0	0	0	0	0
Cn1cccc1Cc1nnc(SCC(=O)Nc2nccs2)n1C	0	0	0	-	0	?
CC(=O)NC1=NC(=O)/C(=C/c2cc(C)n(-c3cccc(C(=O)O)c3)c2C)S1	?	15.8µM	?	-	39.8µM	20µM
COc1ccc(/C(N)=N/OC(=O)Cc2cccs2)cc1OC	0	0	0	0	79µM	0
Cc1nc2cnc(N3CCN(C)CC3)nc2n(C)c1=O	-	-	-	-	0	0[0.501 µM]
CC(C)Cc1nc(S(=O)(=O)c2ccc(Cl)cc2)c(N2CCOCC2)o1	0	0	0	0	39.8µM	?
COc1ccc(/C=C(/C#N)c2nc(-c3ccc(-c4ccccc4)cc3)cs2)cc1OC	0	0	0	-	-	?
CCCCN(CC)C(=O)CSc1c2c(nc3ccc(Cl)cc13)CCCC2	0	-	0	-	-	0
C=CCNCCCCOc1ccc(OCc2ccccc2)cc1	35.5µM	50.1µM	0	0	0	10µM
O=C(O)C1NCCc2ccccc21 (stereo unspecified)	?	?	0	0	0	39.8µM
O=C(OCc1ccc(F)cc1)c1ccc2c(c1)-c1ccccc1C2=O	0	0	0	0	0	0
COc1ccc(N2CC(NC(=O)/C=C\c3ccc4c(c3)OCO4)CC2=O)cc1 (stereo unspecified)	0	0	0	-	-	0
COC(=O)Nc1ccc(S(=O)(=O)N(CCO)CC(F)(F)C(F)F)cc1	0	0	0	?	0	0
CCCN(Cc1nnc(-c2ccccc2Cl)o1)C(=O)c1cc([N+](=O)[O-])cc([N+](=O)[O-])c1	0	-	0	-	0	50.1µM
O=C(O)CSc1ncnc2nc[nH]c12	0	0	0	-	0	0

Screening results from PubChem.
